Assay results published in PubChem BioAssay (NCATS).
Where “and” joins values, the source holds several entries; their conditions need not be identical. Identical values can stand only once. Records with an inconclusive call do not appear. Calls of active or inactive are those of the source. Unless noted, calls follow the shape of the dose curve; as a rule, active = well fitted curve in the direction sought with a large enough effect; inconclusive = small, poorly fitted or top-dose-only effect, or another doubt; inactive = no such curve, though single readings can be large; an effect the other way counts as inactive or inconclusive.

Experiments:
[1] = Cell Viability - N2a (AID 540); details: N2a mouse neuroblastoma cell viability; at 92.2 µM (top of the series);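 also: plate controls were DMSO alone for no effect and tamoxifen control for full effect; nearly all actives have a fitted effect of over 45% in size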
Procedure, shortened: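 Mouse neuroblastoma N2a cells (1500/well) were preincubated 5 hr at 37 °C, then exposed to compounds for 40 hr at 37 °C in complete medium. Viability was read as intracellular ATP by CellTiter-Glo luminescence; AC50 from Hill fits.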

[2] = target: Cytochrome P450 3A4 (Homo sapiens) (UniProt P08684); assay: qHTS Assay for Inhibitors and Substrates of Cytochrome P450 3A4 (AID 884); also: nearly all actives have a fitted effect of over 50% in size; also: potency is read from the fitted curve at half-maximal effect
Procedure, shortened: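 20 nM human CYP3A4 with 25 uM Luciferin-PPXE (at KM) in 200 mM KPO4, preincubated 10 min with compound; NADPH regeneration started a 60 min RT reaction. Luciferin detected by luminescence, normalized to 57 uM ketoconazole as full inhibition.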

[3] = MultiTox-Fluor Cytotoxicity Assay - LYMP1-001 - Dead Cells (AID 946);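 also: 0% = DMSO and 100% = tetraoctylammonium bromide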
Procedure, shortened: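 In this qHTS, 15 uM tetraoctylammonium bromide defined 100% and DMSO defined basal activity. Lymphoblastoid cells (LYMP1-001, 2500 per well) received compound for 16 hr at 37 C before a fluorogenic dead-cell substrate readout at 485/520 nm.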

[4] = Cell Viability - LYMP1-002 - Assay at 16 hr (AID 948);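 also: 0% = DMSO alone and full effect = 92 µM tetraoctylammonium bromide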
Procedure, shortened: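 In this qHTS, lymphoblastoid LYMP1-002 cells (human) receive compounds for 16 hr at 37 C. Viability is taken from CellTiter-Glo ATP luminescence, and AC50 derives from standard Hill fits.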

[5] = MultiTox-Fluor Cytotoxicity Assay - LYMP1-003 - Live Cells (AID 962);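 also: 0% = DMSO only and full loss = 92 µM tetraoctylammonium bromide; cytotoxic hits lower the live-cell protease signal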
Procedure, shortened: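 LYMP1-003 human lymphoblastoid cells (2500/well) in complete medium were preincubated 5 hr at 37 C, then exposed to compounds for 16 hr at 37 C. Live-cell protease cleavage of GF-AFC read by fluorescence (Ex/Em 405/510); AC50 from Hill fits.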

[6] = Cell Viability - LYMP1-003 - Assay at 24 hr (AID 963);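 also: plate controls were DMSO only for no effect and tetraoctylammonium bromide positive control for full effect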
Procedure, shortened: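 Human lymphoblastoid LYMP1-003 cells (2500/well) were rested 5 hr at 37 C, then exposed to compounds in complete medium for 24 hr at 37 C. Cellular ATP was quantified by CellTiter-Glo luminescence, and AC50 values came from Hill fits of concentration-response data.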

[7] = Cell Viability - LYMP1-003 - Assay at 40 hr (AID 964); also: % is scaled to controls: 0 for no effect and ±100 for the full control effect; nearly all actives have a fitted effect of over 60% in size
Procedure, shortened: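 Human lymphoblastoid LYMP1-003 cells, 2500/well in complete medium, rested 5 hr at 37 C, then exposed to compounds for 40 hr at 37 C. Viability read as intracellular ATP by CellTiter-Glo luminescence; AC50 from Hill fits of concentration-response data.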

[8] = Cell Viability - LYMP2-003 (AID 965);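 also: cells exposed to compounds for 24 h before reading; 0% = DMSO only and full effect = 92 µM tetraoctylammonium bromide; nearly all actives have a fitted effect of over 50% in size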
Procedure, shortened: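 qHTS, human lymphoblastoid line, 2500 cells/well, complete medium. 24 h drug, 37 C. ATP-based luminescent readout; Hill-fit AC50.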

[9] = Cell Viability - LYMP2-017 (AID 972); also: % is scaled to controls: 0 for no effect and ±100 for the full control effect; nearly all actives have a fitted effect of over 55% in size
Procedure, shortened: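 Human lymphoblastoid cells (2500/well) were seeded in complete medium, held 5 hr at 37 C, then exposed to compounds for 24 hr at 37 C. Intracellular ATP was read by CellTiter-Glo luminescence after 30 min at room temperature, with AC50 values from Hill-equation fits.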

[10] = Cell Viability - LYMP2-025 (AID 976);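 also: plate controls were DMSO only for no effect and tetraoctylammonium bromide control for full effect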
Procedure, shortened: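 Human lymphoblastoid LYMP2-025 cells (2500/well) were pre-incubated 5 hr at 37 C, then treated with compounds for 24 hr at 37 C in complete medium. Viability was read as intracellular ATP by CellTiter-Glo luminescence; AC50 from Hill fits.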

[11] = Cell Viability - LYMP2-002 (AID 977);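 also: plate controls were DMSO only for no effect and 92 µM tetraoctylammonium bromide for full effect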
Procedure, shortened: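 Luminescent ATP readout (CellTiter-Glo, 30 min room temperature) after 24 h compound exposure at 37 C of a human lymphoblastoid line, 2500 cells/well. AC50 values derived by standard Hill fitting of qHTS concentration-response data.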

[12] = Cell Viability - LYMP2-007 (AID 979);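 also: cells exposed to compound for 24 h before reading; 0% = DMSO only and the negative end = 92 µM tetraoctylammonium bromide; nearly all actives have a fitted effect of over 60% in size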
Procedure, shortened: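 Human lymphoblastoid cells (2500/well) were plated in complete medium, incubated 5 hr at 37 C, then exposed to compounds for 24 hr at 37 C. Intracellular ATP was read by CellTiter-Glo luminescence after 30 min at room temperature; AC50 from Hill fits.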

[13] = Cell Viability - LYMP2-008 (AID 980); also: % is scaled to controls: 0 for no effect and ±100 for the full control effect; nearly all actives have a fitted effect of over 60% in size
Procedure, shortened: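 Human lymphoblastoid cells (2500/well) were plated, held 5 hr at 37 C, then exposed to compounds for 24 hr at 37 C in complete medium. Intracellular ATP was read by CellTiter-Glo luminescence; AC50 from Hill-fitted concentration-response.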

[14] = Cell Viability - LYMP2-014 (AID 983);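 also: plate controls were DMSO only for no effect and 92 µM tetraoctylammonium bromide for full effect; nearly all actives have a fitted effect of over 50% in size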
Procedure, shortened: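 Human lymphoblastoid cells (2500/well) were pre-incubated 5 hr at 37 C, then exposed to compounds in complete medium for 24 hr at 37 C. Intracellular ATP was read by CellTiter-Glo luminescence after 30 min at room temperature; AC50 from Hill fits.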

[15] = Cell Viability - LYMP1-002 - Assay at 24 hr (AID 993); also: % is scaled to controls: 0 for no effect and ±100 for the full control effect
Procedure, shortened: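 Human lymphoblastoid LYMP1-002 cells, 2500/well in complete medium, were treated with compounds for 24 h at 37 C; intracellular ATP was read by CellTiter-Glo luminescence. AC50 values came from Hill-equation fits of qHTS concentration-response data.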

[16] = target: Peroxisome proliferator-activated receptor alpha (Homo sapiens) (UniProt Q07869); assay: qHTS assay for small molecule agonists of the peroxisome proliferator-activated receptor alpha (PPARalpha) signaling pathway (AID 651778); details: PathHunter PPARalpha complementation, chemiluminescence, 6 h; active compounds read high; also: % of control where 0% means no effect
Procedure, shortened: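 Cells plated at 2,000/well and held overnight at 37 C, 5% CO2, then compound added by pin tool for 6 hr; after PathHunter detection reagent and 60 min at room temperature, chemiluminescence from enzyme complementation was read.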

[17] = qHTS assay for small molecule agonists of the antioxidant response element (ARE) signaling pathway measured by Nrf2-dependant transcriptional activity (AID 720636; active = well fitted curve in the direction sought with a large enough effect in the repeat runs; an effect the other way counts as inactive or inconclusive;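 also: HepG2 cells with an ARE-driven luciferase reporter; % of control where 0% means no effect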)
Procedure, shortened: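 HepG2 ARE-luc reporter line, 1% dialyzed FBS; 6 hr attachment at 37 C, compound pinned in, 16 hr at 37 C/5% CO2; ONE-Glo, 30 min RT, luminescence read.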

[18] = qHTS assay for small molecule agonists of the antioxidant response element (ARE) signaling pathway measured by Nrf2-dependant transcriptional activity - cell viability counter screen (AID 720653; active = well fitted curve in the direction sought with a large enough effect in the repeat runs; an effect the other way counts as inactive or inconclusive; also: % is scaled to controls: 0 for no effect and ±100 for the full control effect); details: ARE-bla HepG2 viability, CellTiter-Glo ATP luminescence, 16 h; active compounds read low
Procedure, shortened: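 ARE-bla HepG2 cells (2,000/well) rested 5 hrs at 37C/5% CO2, then exposed to compounds in DMSO for 16 hrs. Viability was read in the same wells as intracellular ATP by luminescence, 30 min at room temperature after reagent addition.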

[19] = qHTS assay for cell viability of HEK293 cells (AID 743288); details: ATP luminescence (CellTiter-Glo), 18 h; max response: active compounds read low; also: % is scaled to controls: 0 for no effect and ±100 for the full control effect; nearly all actives have a fitted effect of over 50% in size
Procedure, shortened: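 Luminescent ATP quantitation served as the viability read-out. Cells (parental HEK293, 2,000/well) received compounds after at least 5 h at 37 C and were exposed for 18 h before a 30 min room-temperature reagent step.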

[20] = qHTS assay for cell viability of the p53RE-bla HCT-116 cell line (AID 743292); also: % is scaled to controls: 0 for no effect and ±100 for the full control effect; nearly all actives have a fitted effect of over 55% in size
Procedure, shortened: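 Luminescent ATP quantitation (CellTiter-Glo) served as the viability read-out; reagent was added after 16 h compound exposure at 37 C and read after 30 min at room temperature. Cells: p53RE-bla HCT-116, 4,000 per well.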

Peroxisome proliferator-activated receptor alpha (Homo sapiens), sequence (Q07869 whole entry, looked up): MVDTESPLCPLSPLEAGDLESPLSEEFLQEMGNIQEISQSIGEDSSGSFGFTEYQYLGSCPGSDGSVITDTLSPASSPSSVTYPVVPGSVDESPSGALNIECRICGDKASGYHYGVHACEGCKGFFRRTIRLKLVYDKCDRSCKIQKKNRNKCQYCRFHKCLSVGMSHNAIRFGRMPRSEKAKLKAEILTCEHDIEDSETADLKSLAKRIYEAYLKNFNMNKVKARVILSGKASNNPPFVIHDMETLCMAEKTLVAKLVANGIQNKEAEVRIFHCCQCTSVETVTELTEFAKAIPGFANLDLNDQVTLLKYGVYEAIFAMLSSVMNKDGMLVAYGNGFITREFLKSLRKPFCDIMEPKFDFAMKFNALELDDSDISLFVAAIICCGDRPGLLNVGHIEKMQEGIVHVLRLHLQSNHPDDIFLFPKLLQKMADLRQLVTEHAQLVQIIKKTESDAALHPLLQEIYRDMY
Cytochrome P450 3A4 (Homo sapiens), sequence (P08684 whole entry, looked up): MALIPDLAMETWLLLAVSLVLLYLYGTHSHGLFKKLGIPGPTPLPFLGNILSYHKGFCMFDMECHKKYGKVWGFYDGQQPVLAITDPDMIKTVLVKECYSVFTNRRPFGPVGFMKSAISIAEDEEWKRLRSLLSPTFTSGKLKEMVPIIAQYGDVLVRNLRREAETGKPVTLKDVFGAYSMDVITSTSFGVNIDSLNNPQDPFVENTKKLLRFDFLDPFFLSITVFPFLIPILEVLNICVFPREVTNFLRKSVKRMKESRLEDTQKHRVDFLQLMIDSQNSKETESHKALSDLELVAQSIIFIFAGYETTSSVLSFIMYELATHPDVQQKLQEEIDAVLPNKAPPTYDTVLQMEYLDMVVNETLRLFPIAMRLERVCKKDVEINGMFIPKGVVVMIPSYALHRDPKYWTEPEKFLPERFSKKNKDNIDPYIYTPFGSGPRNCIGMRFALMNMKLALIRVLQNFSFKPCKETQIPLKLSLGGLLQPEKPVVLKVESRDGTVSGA

COC1=CC(=O)O[C@@H](/C=C/c2ccc3c(c2)OCO3)C1
inactive: activity change, negative = cytotoxicity [1] -10.4% | Potency [3] | Potency [4] | Potency [5] | Potency [6] | Potency [7] | Potency [8] | Potency [9] | Potency [10] | Potency [11] | Potency [12] | Potency [13] | Potency [14] | Potency [15] | max response [16] -0.53% | outcome [17] | max response [18] -10.1% | max response [19] -22% | Potency [20]
active: Potency [2] 2510 nM

COc1cc(OC)c(/C=C2/C(=O)Nc3ccccc32)c(OC)c1
active: Potency [2] 2510 nM

O=C=NC1CCCCC1
inactive: activity change, negative = cytotoxicity [1] -6.26% and 7.73% | Potency [2] | Potency [3] | Potency [4] | Potency [5] | Potency [6] | Potency [7] | Potency [8] | Potency [9] | Potency [10] | Potency [11] | Potency [12] | Potency [13] | Potency [14] | Potency [15] | max response [16] 0.341% and -3.39% | outcome [17] | max response [18] 3.13% and -2.08% | max response [19] -2.8% and 0.863% | Potency [20]

Nc1c(Cl)c(Cl)nc(C(=O)O)c1Cl
inactive: activity change, negative = cytotoxicity [1] -4.43% | Potency [2] | Potency [3] | Potency [4] | Potency [5] | Potency [6] | Potency [7] | Potency [8] | Potency [9] | Potency [10] | Potency [11] | Potency [12] | Potency [13] | Potency [14] | Potency [15] | max response [16] 0.0872% and -2.27% and -1.09% | outcome [17] | max response [18] 5.28% and -6.28% and -12.8% | max response [19] -0.605% and -10.4% and -8.99% | Potency [20]

Brc1ccccc1
inactive: activity change, negative = cytotoxicity [1] -4.7% | Potency [2] | Potency [3] | Potency [4] | Potency [5] | Potency [6] | Potency [7] | Potency [8] | Potency [9] | Potency [10] | Potency [11] | Potency [12] | Potency [13] | Potency [14] | Potency [15] | max response [16] -0.353% and -0.0548% | outcome [17] | max response [18] -10.2% and 1.06% | max response [19] 3.06% and -4.67% | Potency [20]

C[N+](C)(C)Cc1ccccc1
inactive: activity change, negative = cytotoxicity [1] -22% | Potency [2] | Potency [3] | Potency [4] | Potency [5] | Potency [6] | Potency [7] | Potency [8] | Potency [9] | Potency [10] | Potency [11] | Potency [12] | Potency [13] | Potency [14] | Potency [15] | max response [16] -5.46% and 0.269% | outcome [17] | max response [18] -0.49% and -11.3% | max response [19] 3.84% and -11.6% | Potency [20]

C=CC(C)=O
inactive: activity change, negative = cytotoxicity [1] 3.67% | Potency [2] | Potency [3] | Potency [4] | Potency [5] | Potency [6] | Potency [7] | Potency [8] | Potency [9] | Potency [10] | Potency [11] | Potency [12] | Potency [13] | Potency [14] | Potency [15] | max response [16] -1.26% | outcome [17] | max response [18] 0.624% | max response [19] 0.318% | Potency [20]

N#CCCCl
inactive: activity change, negative = cytotoxicity [1] -2.76% and -3.85% | Potency [2] | Potency [3] | Potency [4] | Potency [5] | Potency [6] | Potency [7] | Potency [8] | Potency [9] | Potency [10] | Potency [11] | Potency [12] | Potency [13] | Potency [14] | Potency [15] | max response [16] -3.2% and -4.12% | outcome [17] | max response [18] 4.67% and 7.37% | max response [19] -10.6% and 0.832% | Potency [20]

ClCBr
inactive: activity change, negative = cytotoxicity [1] -7.64% | Potency [2] | Potency [3] | Potency [4] | Potency [5] | Potency [6] | Potency [7] | Potency [8] | Potency [9] | Potency [10] | Potency [11] | Potency [13] | Potency [15] | max response [16] -7.14% | outcome [17] | max response [18] -6.45% | max response [19] 4.95% | Potency [20]

C=C(C)C(=O)OCC1CO1 (centres undefined)
inactive: activity change, negative = cytotoxicity [1] -4.08% | Potency [2] | Potency [3] | Potency [4] | Potency [5] | Potency [6] | Potency [7] | Potency [8] | Potency [9] | Potency [10] | Potency [11] | Potency [12] | Potency [13] | Potency [14] | Potency [15] | max response [16] -4.83% | outcome [17] | max response [18] 1.28% | max response [19] 3.25% | Potency [20]

Clc1nc(Cl)nc(Cl)n1
inactive: activity change, negative = cytotoxicity [1] -4.85% | Potency [2] | Potency [3] | Potency [4] | Potency [5] | Potency [6] | Potency [7] | Potency [8] | Potency [9] | Potency [10] | Potency [11] | Potency [12] | Potency [13] | Potency [14] | Potency [15] | max response [16] -5.93% and -1.12% | outcome [17] | max response [18] -4.92% and -7.17% | max response [19] -10.6% and 4.47% | Potency [20]
